In the library only some 12% were active in any assay of this set; here they are far more common.
SARS PLP yeast: blocks SARS-CoV papain-like protease in a yeast assay. Potency, µM (series often up to 32.9 µM), without a hit: at the top dose activity, positive = growth rescue, most hits filed as activators. S. cerevisiae expressing SARS-CoV PLpro, growth rescue. actives 0.19% (n = 330,000); calls by dose curve; further: 0% is about no effect; nearly all actives have a fitted effect of over 55% in size
Pf growth 96h: P. falciparum growth inhibition at 96 hours | P. falciparum luciferase reporter growth, 96 h | Potency, µM (series often up to 28.7 µM), without a hit: at the highest dose activity change, negative = inhibition, hits mostly inhibitors | AID 504834 | actives 6.9% (n = 320,000); further: on the % scale 0 is the no-effect control and ±100 the full control effect
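Luminescence readout: decreased luciferase signal marks inhibited growth of reporter-expressing P. falciparum in infected red cells (2% hematocrit, 0.05% parasitemia final), exposed to compound two generations (96 h, 37 C, 5% CO2).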
NS1 function inh: blocks influenza NS1 protein function | AID 2326 | actives 0.4% (n = 270,000) | Potency, µM (titrated, usually from 46.1 µM), without a hit: top-dose activity, positive = more growth; calls by dose curve; further: actives are rising curves; nearly all actives have a fitted effect of over 50% in size
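S. cerevisiae expressing influenza A NS1, grown in glucose, washed, then diluted 1:100 into pH 6.0 -URA galactose medium with 23 nl compound. Growth recovery read as OD600; NS1-free strain serves as control.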
Pf growth 48h: inhibits P. falciparum growth in the first generation, 48 h; Potency, µM (doses to about 28.7 µM), inactives show top-dose activity change, negative = inhibition, usual class: inhibitors; actives 5.9% (n = 310,000); P. falciparum luciferase growth in erythrocytes, 48 h; AID 504832; further: on the % scale 0 is the no-effect control and ±100 the full control effect
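Read-out is firefly luciferase luminescence from an integrated reporter in P. falciparum, so falling signal marks reduced parasite growth. Infected erythrocytes were at 2% hematocrit and 0.1% parasitemia (final) in Albumax-supplemented RPMI 1640.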
HCV inh: inhibitors of hepatitis C virus infection | Huh7.5.1 HCVcc-Cre infection, luciferase reporter, 44 h | Potency, µM (titrated, usually from 41.8 µM), for inactives: at the highest dose activity change, negative = inhibition, actives largely listed as inhibitors | actives 3.4% (n = 340,000); further: on the % scale 0 is the no-effect control and ±100 the full control effect
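Infectious HCV cell culture screen: compound-treated cells (1,000/well, pre-plated 4 h) are infected with HCVcc-Cre at roughly 0.5 moi and grown 44 h. Infection is quantified by luciferase signal after 15 min substrate incubation at room temperature.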
AMA1 RON2 block: inhibitors of Plasmodium falciparum AMA1-RON2 interaction. AlphaScreen AMA1-biotinylated RON2 peptide binding. Potency, µM (titrated, usually from 58.2 µM), for inactives: at the highest dose activity change, negative = inhibition, actives largely listed as inhibitors. actives 0.2% (n = 360,000). AID 720542;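 further: 0% = vehicle wells and -100% = peptide control; nearly all actives have a fitted effect of over 45% in size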
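AMA1 (3D7) with his tag at 25 nM final met compounds first, then biotinylated RON2 peptide at 25 nM; detection used donor plus acceptor beads, 10 µg/mL apiece, read by AlphaScreen after 30 min at room temperature.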
Active calls of the source: *; ? = inconclusive; nt = no result given; ! = a repeat was not active; [ ] = dose if it differs, or a comment. Unless noted, the call rests on the fitted dose curve; in most records, active means well fitted curve in the direction sought with a large enough effect; inconclusive means small, poorly fitted or top-dose-only effect, or another doubt; inactive means no such curve, though single readings can be large; an effect the other way counts as inactive or inconclusive. Potency means the concentration at half of the fitted maximal effect.

SMILES	SARS PLP yeast	Pf growth 96h	NS1 function inh	Pf growth 48h	HCV inh	AMA1 RON2 block
COC(=O)C1=C(NC(=O)c2cccs2)CCS1	3.2%	9.28µM*	-24.0%	?	nt	nt
COCCCNC(=O)CCn1c(=O)c2ccccc2n(CC(=O)Nc2c(C)cccc2C)c1=O	3.9%	9.28µM*	8.2%	8.2%	-22.4%	5.4%
CCOC(=O)c1sc2nc(CN3CCN(c4cccc(C(F)(F)F)c4)CC3)[nH]c(=O)c2c1C	-7.6%	-14.7%	-3.2%	3.0%	?	10.3%
CC1(C)Cc2c(C#N)c(SCC(=O)c3ccccc3)nc(N3CCOCC3)c2CS1	2.8%	?	29.3%	2.33µM*	?	-18.0%
O=C(Cn1c(=O)oc2ccccc21)N1CCCC1	0.6%	2.8%	1.0%	-5.8%	12.4%	-2.9%
CCCCC(=O)OCC(=O)[C@]1(O)Cc2c(O)c3c(c(O)c2[C@H](OC2CC(NC(=O)C(F)(F)F)C(O)C(C)O2)C1)C(=O)c1c(OC)cccc1C3=O (some centres undefined)	nt	2.39µM*	nt	3.38µM*	nt	nt
CN(C)CCC=C1c2ccccc2C=Cc2ccccc21	nt	?	-9.3%	11.7µM*	31.6µM*	-9.8%
O=C(Nc1c2c(nn1-c1cccc(Cl)c1)CS(=O)(=O)C2)c1ccco1	6.4%	?	7.8%	-3.6%	3.9%	0.0%
C[C@@H](N=C(N)N)C(=O)O	nt	nt	-2.8%	nt	nt	nt
CC1(C)Cc2nc3sc4c(SCC(=O)NCc5ccco5)ncnc4c3cc2CO1	0.5%	nt	14.7%	73.6%	14.1µM*	-9.4%
N#Cc1c(NCCN)nc(NCc2ccccc2)c2c1CCN(Cc1ccccc1)C2	-0.8%	70.4%	20.4%	9.28µM*	?	-8.3%
CC(C(=O)C12CC3CC(CC(C3)C1)C2)N1CCOCC1 (centres undefined)	2.8%	1.85µM*	14.4%	26.6%	25.1%	4.7%
CCc1cc(-c2nnn(CCC3COCCO3)c2CC)ccc1-c1cn(Cc2ccccc2)nn1 (centres undefined)	nt	nt	nt	nt	nt	-7.2%
COCCn1c(C)cc(C2=NNC(=Nc3ccccc3)SC2)c1C	4.1%	-137.6%	13.9%	?	?	34.2%
CC(=O)CSc1ncnc2sc3c(c12)CCCC3	-1.5%	34.4%	-10.7%	18.3%	10µM*	-2.9%
Cc1ccc(N2C(=O)C3C(C2=O)N2C(c4cccs4)C4C(=O)N(c5ccc(C)cc5)C(=O)C4N2C3c2cccs2)cc1 (centres undefined)	15.6%	1.85µM*	2.51µM*	?	10.3%	5.4%[11.6 µM]
Cc1cc(NC(=O)CSCC(=O)N2CCN(c3cccc(C(F)(F)F)c3)CC2)no1	4.9%	-23.1%	nt	?	-7.0%	-17.3%
COC(=O)[C@H]1Cc2c([nH]c3ccccc23)[C@H](c2ccccc2)N1	-2.0%	3.2%	-5.9%	-6.7%	-13.4%	-9.7%
O=C(Nc1ccncc1)C1CCN(S(=O)(=O)c2cccc(C(F)(F)F)c2)CC1	2.5%	9.28µM*	nt	13.1µM*	-4.8%	-2.6%
Cc1ccc(NC(=O)CCC(=O)c2cccs2)c(O)c1	-1.3%	90.3%	-30.1%	61.4%	-26.3%	13.1%
Cc1cccc(Nc2nnc(SCC(=O)Nc3cccc(S(=O)(=O)N4CCCCC4)c3)s2)c1	3.1%	-15.7%	?	28.9%	12.6µM*	-11.3%[11.6 µM]
CCCc1c(O)nc(SCCN(CC)CC)n(C(=O)c2ccccc2)c1=O	3.4%	13.1µM*	-5.8%	?	21.1%	0.0%
Cc1nc(S(=O)(=O)c2ccc(Cl)cc2)c(N(C)C)o1	5.5%	58.3%	19.5%	32.1%	9.1%	-5.2%
FC(F)(F)c1ccccc1N1CC1c1ccncc1 (centres undefined)	-2.3%	2.0%	1.2%	nt	-7.4%	2.1%
CC(C)C[C@H]1COCCS(=O)(=O)N1Cc1ccc(Cl)c(Cl)c1	nt	nt	nt	nt	2.1%	-5.0%
SMILES	SARS PLP yeast	Pf growth 96h	NS1 function inh	Pf growth 48h	HCV inh	AMA1 RON2 block
CCOC(=O)CC1(C)NC(=O)c2c(C)sc(C(=O)OCC)c2N1 (centres undefined)	3.6%	27.3%	-6.5%	0.2%	-8.3%	8.4%
CCC(=O)Nc1cc(=O)[nH]c2ncnn12	-2.9%	0.0%	8.8%	31.4%	10.7%	6.5%
CCc1nnc(NC(=O)CSc2nc(C)cs2)s1	0.4%	18.5%	?	-16.0%	19.8%	12.6%
COc1ccc(CCNc2nc(-c3ccc(O)cc3)cs2)cc1OC	-1.9%	10.4µM*	?	?	?	-1.7%
NS(=O)(=O)c1ccc(NC(=O)COC(=O)c2cnccn2)cc1	-0.7%	10.8%	nt	26.0%	6.6%	4.4%
COc1ccc(N(C)S(=O)(=O)c2cccc(C(=O)N3CCN(Cc4ccc5c(c4)OCO5)CC3)c2)cc1	1.7%	13.1µM*	nt	?	?	-25.5%
COc1cccc2c1C(=O)c1c(O)c3c(c(O)c1C2=O)C[C@@](O)(C(C)=O)C[C@@H]3O[C@H]1C[C@H](N)[C@H](O)[C@H](C)O1	-39.9%	0.586µM*	-59.2%	0.37µM*	6.31µM*!	7.0%
O=C(Nc1cc(Cl)ccc1-n1cncn1)c1ccc(Br)o1	2.4%	29.5%	nt	?	?	-0.2%
CCOc1ccccc1NC(=S)N1CCN(c2cccc(OC)c2)CC1	3.4%	?	-3.5%	-26.5%	-26.6%	-12.1%
CC(C)Cn1c(N)c(C(=O)COC(=O)c2ccc(Br)cc2)c(=O)n(C)c1=O	2.0%	nt	nt	nt	?	14.6%
Cc1cc2c(ncn2Cc2ccccc2)c(N)c1C	-0.3%	?	nt	?	9.7%	-3.8%
O=C(Nc1ccc2oc(-c3ccncc3)nc2c1)c1ccc(F)cc1	-1.0%	-2.2%	nt	-11.5%	22.4µM*	53.3%
Cc1ccccc1OCC(=O)N/N=C/c1ccc([N+](=O)[O-])o1	14.8%	2.08µM*	-14.7%	5.22µM*	?	41.1%
CCCc1nnc(NC(=O)CCC(=O)N2CCN(CCOc3ccc(C)cc3)CC2)s1	1.9%	?	-9.3%	10.4µM*	?	5.7%
COc1cccc(-c2nc(CS(=O)(=O)CC(=O)NCCc3cc(OC)ccc3OC)c(C)o2)c1	3.8%	13.1µM*	-8.3%	-28.5%	?	-12.2%
O=C(Nc1cccc(S(=O)(=O)c2cccc(NC(=O)C3CC3)c2)c1)C1CC1	5.5%	11.2%	3.4%	?	5.62µM*	4.6%
COc1cc2c(cc1OC)CN(c1ccc3ccccc3n1)CC2	-20.9%	?	-12.0%	11.7µM*	12.6µM*	-21.1%

Source: PubChem BioAssay
